For 40 molecules, log2 enrichment results are on record in the supplement of paper PMC10369915.

The test addresses SHP2 N-SH2 domain T42A. Nature of the test: log2 enrichment relative to wild-type ITIM peptide; higher = stronger binding.
In the case of VFSVDYGELDI [PD-1 ITIM pTyr223 peptide variant F228I], the log2 enrichment is -1.45. Under VFSVDYGELMF [PD-1 ITIM pTyr223 peptide variant D227M] stands -0.781; under VFSVDYGELVF [PD-1 ITIM pTyr223 peptide variant D227V], -0.565; under VFSVDYGEPDF [PD-1 ITIM pTyr223 peptide variant L226P], -0.564. In turn, VFSLDYGELDF [PD-1 ITIM pTyr223 peptide variant V221L] showed a log2 enrichment of -0.962.

In the case of VFSVDYGELDL [PD-1 ITIM pTyr223 peptide variant F228L], the log2 enrichment was -1.19.

The molecule VFFVDYGELDF [PD-1 ITIM pTyr223 peptide variant S220F] returned a log2 enrichment of -0.202. In the case of PFSVDYGELDF [PD-1 ITIM pTyr223 peptide variant V218P], the log2 enrichment turned out to be 0.0339.

Regarding VFSVDYGILDF [PD-1 ITIM pTyr223 peptide variant E225I], the log2 enrichment is -0.312. Under VFSPDYGELDF [PD-1 ITIM pTyr223 peptide variant V221P] stands -1.23; under VFSIDYGELDF [PD-1 ITIM pTyr223 peptide variant V221I], -0.464. The value for IFSVDYGELDF [PD-1 ITIM pTyr223 peptide variant V218I] was -0.151. The value for VFSVDYGELDV [PD-1 ITIM pTyr223 peptide variant F228V] was -1.42. In the case of VVSVDYGELDF [PD-1 ITIM pTyr223 peptide variant F219V], the log2 enrichment was -0.0583. Molecule VFSVMYGELDF [PD-1 ITIM pTyr223 peptide variant D222M] displayed a log2 enrichment of 0.307. The value for VFSVDYGELDW [PD-1 ITIM pTyr223 peptide variant F228W] was 0.678; that for VFSVDYGELDP [PD-1 ITIM pTyr223 peptide variant F228P] was -1.6; that for FFSVDYGELDF [PD-1 ITIM pTyr223 peptide variant V218F] was -0.37.

VFSVDYGELLF [PD-1 ITIM pTyr223 peptide variant D227L]: the log2 enrichment was -0.728. With VFSVVYGELDF [PD-1 ITIM pTyr223 peptide variant D222V], the log2 enrichment stood at 0.135.

Take VFSFDYGELDF [PD-1 ITIM pTyr223 peptide variant V221F]: the log2 enrichment was -1.03.

With VFSVDYGFLDF [PD-1 ITIM pTyr223 peptide variant E225F], the log2 enrichment was -0.82. As to VFSVIYGELDF [PD-1 ITIM pTyr223 peptide variant D222I], the log2 enrichment is -0.259. The value for VFSMDYGELDF [PD-1 ITIM pTyr223 peptide variant V221M] was -0.943; that for MFSVDYGELDF [PD-1 ITIM pTyr223 peptide variant V218M] was 0.0157; that for VFSVDYGEIDF [PD-1 ITIM pTyr223 peptide variant L226I] was -0.691. The value for VFSVDYMELDF [PD-1 ITIM pTyr223 peptide variant G224M] was -0.224; that for VFSVFYGELDF [PD-1 ITIM pTyr223 peptide variant D222F] was -0.334; that for VFSVDYLELDF [PD-1 ITIM pTyr223 peptide variant G224L] was -0.0968. Molecule VFSVDYGLLDF [PD-1 ITIM pTyr223 peptide variant E225L] showed a log2 enrichment of -0.496. VFSVPYGELDF [PD-1 ITIM pTyr223 peptide variant D222P] had a log2 enrichment of 1.61. Under VFVVDYGELDF [PD-1 ITIM pTyr223 peptide variant S220V] stands -0.0553; under VFMVDYGELDF [PD-1 ITIM pTyr223 peptide variant S220M], -0.0956; under VFSVDYGELFF [PD-1 ITIM pTyr223 peptide variant D227F], -0.714. Molecule VFSVDYGELPF [PD-1 ITIM pTyr223 peptide variant D227P] returned a log2 enrichment of -1.19.

VFSVDYGMLDF [PD-1 ITIM pTyr223 peptide variant E225M] displayed a log2 enrichment of -0.596. Under VFSVDYPELDF [PD-1 ITIM pTyr223 peptide variant G224P] stands 1.75. VFSVDYGELWF [PD-1 ITIM pTyr223 peptide variant D227W] gave a log2 enrichment of -0.71. In the case of VPSVDYGELDF [PD-1 ITIM pTyr223 peptide variant F219P], the log2 enrichment turned out to be 0.209. The value for VFSVDYWELDF [PD-1 ITIM pTyr223 peptide variant G224W] was -0.623.
